# Paper PMC7862700, “An all-to-all approach to the identification of sequence-specific readers for epigenetic DNA modifications on cytosine”
# How the values were obtained:
# Assay in all cases: DAPPL (digital affinity profiling via proximity ligation, sequencing); 10 mM Tris-HCl pH 7.5, 50 mM NaCl, 1 mM DTT, 4% glycerol, room temperature, 30 min; GST-TFs on glutathione beads, 16-mer random dsDNA library, 0.1% formaldehyde crosslink after washing; high values mean tight binding
# Details in all cases: protein: recombinant; tags: N-terminal GST; dsDNA, one strand shown
# [1] = molecular target: T1, ELK1 (Homo sapiens, UniProt P19419 1-428)
# T1 sequence: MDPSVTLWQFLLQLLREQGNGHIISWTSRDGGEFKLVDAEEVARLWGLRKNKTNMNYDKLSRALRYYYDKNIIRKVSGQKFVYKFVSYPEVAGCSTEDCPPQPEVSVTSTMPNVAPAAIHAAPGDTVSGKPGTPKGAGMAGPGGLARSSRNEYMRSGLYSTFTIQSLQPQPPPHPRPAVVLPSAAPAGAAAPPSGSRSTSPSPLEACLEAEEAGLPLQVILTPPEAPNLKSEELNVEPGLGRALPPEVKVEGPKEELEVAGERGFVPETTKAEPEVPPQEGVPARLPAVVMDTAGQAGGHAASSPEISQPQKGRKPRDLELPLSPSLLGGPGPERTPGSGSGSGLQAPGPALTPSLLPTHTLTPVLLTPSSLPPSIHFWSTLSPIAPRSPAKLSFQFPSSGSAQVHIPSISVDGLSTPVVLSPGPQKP
# Method in brief: (§1)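 GST fusions of human transcription factors were expressed in yeast and captured with glutathione beads. Once given DNA barcodes and pooled alongside a tag-only sample, they were incubated for 30 min at room temperature with 200 nmole of a random double-stranded 16-mer DNA library in Tris/NaCl/DTT/glycerol buffer, then washed, crosslinked (0.1% formaldehyde), proximity-ligated, PCR-amplified and sequenced on an Illumina NextSeq500. The binding signal of each hexamer is its read frequency for a factor divided by its frequency for the tag-only sample.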
# [2] = molecular target: T2, GABPA (Homo sapiens, UniProt Q06546 1-454)
# T2 sequence: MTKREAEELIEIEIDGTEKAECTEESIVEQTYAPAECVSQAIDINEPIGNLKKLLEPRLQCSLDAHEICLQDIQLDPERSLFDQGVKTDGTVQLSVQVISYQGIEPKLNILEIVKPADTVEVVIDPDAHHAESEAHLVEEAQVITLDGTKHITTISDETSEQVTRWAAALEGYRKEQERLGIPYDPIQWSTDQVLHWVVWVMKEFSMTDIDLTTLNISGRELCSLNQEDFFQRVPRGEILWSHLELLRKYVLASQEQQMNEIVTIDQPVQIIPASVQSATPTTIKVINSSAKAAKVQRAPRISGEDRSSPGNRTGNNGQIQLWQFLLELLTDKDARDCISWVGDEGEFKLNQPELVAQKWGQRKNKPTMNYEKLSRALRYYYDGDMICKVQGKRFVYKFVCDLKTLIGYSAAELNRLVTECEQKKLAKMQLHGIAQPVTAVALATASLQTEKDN
# Method in brief: as §1
# [3] = molecular target: T3, ERG (Homo sapiens, UniProt P11308 1-479)
# T3 sequence: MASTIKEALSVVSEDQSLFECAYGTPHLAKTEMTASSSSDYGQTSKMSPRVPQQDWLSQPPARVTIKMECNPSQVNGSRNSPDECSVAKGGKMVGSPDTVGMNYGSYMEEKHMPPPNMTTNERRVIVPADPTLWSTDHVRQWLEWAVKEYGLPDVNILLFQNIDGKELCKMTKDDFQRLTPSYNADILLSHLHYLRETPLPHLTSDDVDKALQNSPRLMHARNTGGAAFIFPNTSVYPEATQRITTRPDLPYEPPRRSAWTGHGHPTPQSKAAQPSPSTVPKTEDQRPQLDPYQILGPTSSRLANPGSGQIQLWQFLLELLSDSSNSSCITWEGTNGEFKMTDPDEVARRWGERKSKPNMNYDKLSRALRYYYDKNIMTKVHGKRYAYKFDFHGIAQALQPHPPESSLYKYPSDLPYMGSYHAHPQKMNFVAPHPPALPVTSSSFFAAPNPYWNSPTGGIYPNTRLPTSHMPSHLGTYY
# Method in brief: as §1
# [4] = molecular target: ELF1 (Homo sapiens, UniProt P32519 1-619)
# Chain of ELF1 (P32519 whole entry): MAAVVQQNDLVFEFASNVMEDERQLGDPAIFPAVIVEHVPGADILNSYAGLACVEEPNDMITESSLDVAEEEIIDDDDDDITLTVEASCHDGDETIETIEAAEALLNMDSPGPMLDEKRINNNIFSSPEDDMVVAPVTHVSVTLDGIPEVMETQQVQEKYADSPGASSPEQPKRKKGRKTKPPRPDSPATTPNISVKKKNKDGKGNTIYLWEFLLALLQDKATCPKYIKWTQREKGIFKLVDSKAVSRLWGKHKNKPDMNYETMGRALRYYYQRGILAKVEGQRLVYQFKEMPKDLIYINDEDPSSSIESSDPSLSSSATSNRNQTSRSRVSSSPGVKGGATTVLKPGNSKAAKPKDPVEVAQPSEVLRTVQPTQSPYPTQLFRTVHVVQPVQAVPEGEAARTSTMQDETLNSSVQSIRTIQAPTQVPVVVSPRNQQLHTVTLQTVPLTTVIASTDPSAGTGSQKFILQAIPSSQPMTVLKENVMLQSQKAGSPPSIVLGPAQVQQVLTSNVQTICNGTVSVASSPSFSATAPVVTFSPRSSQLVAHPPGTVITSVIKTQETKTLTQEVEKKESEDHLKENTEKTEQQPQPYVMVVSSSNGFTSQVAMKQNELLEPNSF
# Method in brief: as §1
# [5] = molecular target: T4, EHF (Homo sapiens, UniProt Q9NZC4 1-300)
# T4 sequence: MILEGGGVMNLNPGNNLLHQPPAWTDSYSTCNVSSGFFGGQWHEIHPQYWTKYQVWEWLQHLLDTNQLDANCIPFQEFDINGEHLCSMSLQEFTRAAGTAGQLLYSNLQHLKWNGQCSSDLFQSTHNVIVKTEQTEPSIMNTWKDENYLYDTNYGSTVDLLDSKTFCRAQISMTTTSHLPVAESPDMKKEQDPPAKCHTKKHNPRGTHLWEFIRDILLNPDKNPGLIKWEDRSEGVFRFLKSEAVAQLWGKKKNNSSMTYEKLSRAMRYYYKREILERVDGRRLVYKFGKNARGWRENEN
# Method in brief: as §1
# [6] = molecular target: SPIB (Homo sapiens, UniProt Q01892 1-262)
# Chain of SPIB (Q01892 whole entry): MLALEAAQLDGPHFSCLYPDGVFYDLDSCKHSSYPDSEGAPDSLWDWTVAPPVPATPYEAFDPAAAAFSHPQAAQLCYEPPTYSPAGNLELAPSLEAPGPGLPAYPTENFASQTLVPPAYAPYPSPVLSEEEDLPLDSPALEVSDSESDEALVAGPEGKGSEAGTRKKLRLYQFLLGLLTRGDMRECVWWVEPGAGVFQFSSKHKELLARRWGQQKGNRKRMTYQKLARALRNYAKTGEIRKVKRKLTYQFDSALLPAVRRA
# Method in brief: as §1
# [7] = molecular target: T5, FEV (Homo sapiens, UniProt Q99581 1-238)
# T5 sequence: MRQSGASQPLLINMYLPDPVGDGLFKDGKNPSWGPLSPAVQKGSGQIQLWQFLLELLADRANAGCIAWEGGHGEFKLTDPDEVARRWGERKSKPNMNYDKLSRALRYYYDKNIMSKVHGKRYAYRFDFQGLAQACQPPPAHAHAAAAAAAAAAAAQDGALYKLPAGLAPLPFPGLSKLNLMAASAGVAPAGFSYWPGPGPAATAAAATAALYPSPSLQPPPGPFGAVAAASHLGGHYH
# Method in brief: as §1
# [8] = molecular target: ETV5 (Homo sapiens, UniProt P41161 1-510)
# Chain of ETV5 (P41161 whole entry): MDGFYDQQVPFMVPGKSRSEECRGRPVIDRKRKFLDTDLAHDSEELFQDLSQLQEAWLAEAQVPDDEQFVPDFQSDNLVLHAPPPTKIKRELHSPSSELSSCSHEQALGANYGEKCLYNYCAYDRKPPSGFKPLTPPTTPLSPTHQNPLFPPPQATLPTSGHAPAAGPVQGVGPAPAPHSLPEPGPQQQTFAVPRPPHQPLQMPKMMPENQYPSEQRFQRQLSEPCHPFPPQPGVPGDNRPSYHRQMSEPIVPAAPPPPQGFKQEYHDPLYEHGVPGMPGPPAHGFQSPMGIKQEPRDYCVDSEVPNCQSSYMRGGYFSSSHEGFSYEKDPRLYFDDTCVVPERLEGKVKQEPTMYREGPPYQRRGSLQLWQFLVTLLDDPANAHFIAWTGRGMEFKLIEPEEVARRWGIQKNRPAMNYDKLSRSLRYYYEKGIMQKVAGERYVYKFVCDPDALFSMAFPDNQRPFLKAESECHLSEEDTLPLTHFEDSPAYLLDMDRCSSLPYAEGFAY
# Method in brief: as §1
# [9] = molecular target: ELF4 (Homo sapiens, UniProt Q99607 1-663)
# Chain of ELF4 (Q99607 whole entry): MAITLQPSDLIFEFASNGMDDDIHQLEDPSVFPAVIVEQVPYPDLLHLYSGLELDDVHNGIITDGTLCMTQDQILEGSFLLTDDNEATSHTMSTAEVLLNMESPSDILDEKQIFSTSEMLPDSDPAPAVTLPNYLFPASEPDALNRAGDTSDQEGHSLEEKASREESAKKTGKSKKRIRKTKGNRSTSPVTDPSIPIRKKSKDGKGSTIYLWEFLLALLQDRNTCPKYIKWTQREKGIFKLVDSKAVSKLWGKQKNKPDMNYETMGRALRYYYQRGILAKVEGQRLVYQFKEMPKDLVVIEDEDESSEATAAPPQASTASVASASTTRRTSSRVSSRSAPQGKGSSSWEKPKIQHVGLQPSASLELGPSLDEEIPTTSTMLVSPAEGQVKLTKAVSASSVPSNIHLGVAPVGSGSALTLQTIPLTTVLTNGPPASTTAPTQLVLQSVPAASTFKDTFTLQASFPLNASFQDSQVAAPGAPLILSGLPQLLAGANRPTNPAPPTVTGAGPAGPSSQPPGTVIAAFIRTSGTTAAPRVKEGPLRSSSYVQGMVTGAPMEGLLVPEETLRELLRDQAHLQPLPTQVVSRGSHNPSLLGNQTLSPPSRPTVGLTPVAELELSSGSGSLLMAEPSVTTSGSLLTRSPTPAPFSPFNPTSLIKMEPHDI
# Method in brief: as §1
# [10] = molecular target: T6, ELF3 (Homo sapiens, UniProt P78545 1-371)
# T6 sequence: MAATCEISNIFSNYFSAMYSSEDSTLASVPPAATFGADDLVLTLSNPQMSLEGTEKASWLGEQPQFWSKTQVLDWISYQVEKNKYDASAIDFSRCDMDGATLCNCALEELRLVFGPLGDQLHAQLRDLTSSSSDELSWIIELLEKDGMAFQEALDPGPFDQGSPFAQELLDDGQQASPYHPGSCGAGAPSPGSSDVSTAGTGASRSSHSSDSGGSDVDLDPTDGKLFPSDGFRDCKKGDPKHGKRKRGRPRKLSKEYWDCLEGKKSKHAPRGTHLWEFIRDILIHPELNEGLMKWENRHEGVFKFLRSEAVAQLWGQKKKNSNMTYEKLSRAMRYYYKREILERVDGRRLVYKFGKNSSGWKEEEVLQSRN
# Method in brief: as §1
# [11] = molecular target: ETV1 (Homo sapiens, UniProt P50549 1-477)
# Chain of ETV1 (P50549 whole entry): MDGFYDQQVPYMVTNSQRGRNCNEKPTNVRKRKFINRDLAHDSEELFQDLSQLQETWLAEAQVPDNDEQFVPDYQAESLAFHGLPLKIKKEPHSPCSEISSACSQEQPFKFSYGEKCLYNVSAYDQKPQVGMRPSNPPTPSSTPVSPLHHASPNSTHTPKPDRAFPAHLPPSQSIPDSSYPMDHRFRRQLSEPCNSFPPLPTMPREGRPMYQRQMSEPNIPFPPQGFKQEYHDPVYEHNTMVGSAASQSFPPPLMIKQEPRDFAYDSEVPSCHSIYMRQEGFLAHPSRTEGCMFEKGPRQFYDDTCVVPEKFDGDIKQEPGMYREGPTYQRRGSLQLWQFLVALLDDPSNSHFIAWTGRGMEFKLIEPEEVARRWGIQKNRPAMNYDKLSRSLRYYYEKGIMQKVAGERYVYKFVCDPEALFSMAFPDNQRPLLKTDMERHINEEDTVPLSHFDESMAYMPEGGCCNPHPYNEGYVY
# Method in brief: as §1
# [12] = molecular target: T7, ERF (Homo sapiens, UniProt P50548 1-548)
# T7 sequence: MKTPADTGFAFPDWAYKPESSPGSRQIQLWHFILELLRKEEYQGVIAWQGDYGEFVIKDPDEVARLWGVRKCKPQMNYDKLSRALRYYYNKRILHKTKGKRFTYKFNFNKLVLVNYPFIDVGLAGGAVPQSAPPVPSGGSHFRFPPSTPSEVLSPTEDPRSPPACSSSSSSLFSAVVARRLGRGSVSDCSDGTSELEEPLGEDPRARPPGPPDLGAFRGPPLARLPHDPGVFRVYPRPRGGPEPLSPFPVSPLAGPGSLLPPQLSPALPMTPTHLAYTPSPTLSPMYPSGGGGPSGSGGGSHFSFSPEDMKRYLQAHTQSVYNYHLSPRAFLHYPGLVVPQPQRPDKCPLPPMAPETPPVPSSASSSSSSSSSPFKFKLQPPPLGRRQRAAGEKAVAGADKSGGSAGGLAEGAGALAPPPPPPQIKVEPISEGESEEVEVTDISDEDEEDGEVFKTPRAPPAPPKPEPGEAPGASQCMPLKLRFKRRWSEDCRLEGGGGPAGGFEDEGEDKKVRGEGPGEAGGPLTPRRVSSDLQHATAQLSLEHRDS
# Method in brief: as §1
# [13] = molecular target: T8, ETV3L (Homo sapiens, UniProt Q6ZN32 1-361)
# T8 sequence: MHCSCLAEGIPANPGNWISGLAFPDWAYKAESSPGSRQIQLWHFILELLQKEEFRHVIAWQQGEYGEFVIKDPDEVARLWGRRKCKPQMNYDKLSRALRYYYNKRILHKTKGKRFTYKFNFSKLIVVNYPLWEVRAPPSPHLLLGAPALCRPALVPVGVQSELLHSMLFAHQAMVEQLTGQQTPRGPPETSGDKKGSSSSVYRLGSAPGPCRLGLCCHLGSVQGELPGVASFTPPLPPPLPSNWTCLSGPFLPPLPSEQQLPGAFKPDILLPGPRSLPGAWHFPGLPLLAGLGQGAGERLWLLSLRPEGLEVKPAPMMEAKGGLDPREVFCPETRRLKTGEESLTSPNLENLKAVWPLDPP
# Method in brief: as §1
# [14] = molecular target: T9, ETS2 (Homo sapiens, UniProt P15036 1-469)
# T9 sequence: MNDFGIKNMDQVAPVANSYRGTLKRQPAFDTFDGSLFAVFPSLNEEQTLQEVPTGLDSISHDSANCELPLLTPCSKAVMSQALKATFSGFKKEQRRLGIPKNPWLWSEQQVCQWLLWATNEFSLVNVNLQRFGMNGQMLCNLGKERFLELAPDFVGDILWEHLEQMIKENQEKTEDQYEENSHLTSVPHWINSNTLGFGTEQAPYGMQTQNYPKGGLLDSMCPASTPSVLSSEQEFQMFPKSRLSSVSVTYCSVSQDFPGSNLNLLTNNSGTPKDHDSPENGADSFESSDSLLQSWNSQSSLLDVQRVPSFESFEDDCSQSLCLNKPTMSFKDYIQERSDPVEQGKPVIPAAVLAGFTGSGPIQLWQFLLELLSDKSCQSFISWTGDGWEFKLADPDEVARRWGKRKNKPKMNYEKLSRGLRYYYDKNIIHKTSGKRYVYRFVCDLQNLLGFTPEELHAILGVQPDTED
# Method in brief: as §1
# [15] = molecular target: T10, SPDEF (Homo sapiens, UniProt O95238 1-335)
# T10 sequence: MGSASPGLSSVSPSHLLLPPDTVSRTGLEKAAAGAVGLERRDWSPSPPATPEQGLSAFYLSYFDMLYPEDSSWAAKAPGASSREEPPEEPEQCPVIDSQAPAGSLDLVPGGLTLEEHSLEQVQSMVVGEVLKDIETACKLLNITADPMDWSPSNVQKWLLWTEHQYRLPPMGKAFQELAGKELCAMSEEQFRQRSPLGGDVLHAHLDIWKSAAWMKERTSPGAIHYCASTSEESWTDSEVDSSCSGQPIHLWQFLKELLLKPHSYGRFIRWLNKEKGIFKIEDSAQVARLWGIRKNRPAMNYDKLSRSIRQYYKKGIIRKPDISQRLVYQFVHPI
# Method in brief: as §1
# [16] = molecular target: T11, ETV7 (Homo sapiens, UniProt Q9Y603 1-341)
# T11 sequence: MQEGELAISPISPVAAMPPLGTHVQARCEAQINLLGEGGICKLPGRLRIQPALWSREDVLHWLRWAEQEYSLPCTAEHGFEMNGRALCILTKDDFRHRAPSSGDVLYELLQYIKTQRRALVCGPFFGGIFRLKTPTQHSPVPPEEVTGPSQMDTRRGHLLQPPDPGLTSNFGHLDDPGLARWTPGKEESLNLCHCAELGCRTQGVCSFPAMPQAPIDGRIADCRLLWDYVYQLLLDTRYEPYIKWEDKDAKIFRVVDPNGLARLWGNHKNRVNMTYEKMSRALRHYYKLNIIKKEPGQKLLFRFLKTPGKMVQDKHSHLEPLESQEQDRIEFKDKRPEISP
# Method in brief: as §1
# [17] = molecular target: T12, ETV3 (Homo sapiens, UniProt P41162-2 1-143)
# T12 sequence: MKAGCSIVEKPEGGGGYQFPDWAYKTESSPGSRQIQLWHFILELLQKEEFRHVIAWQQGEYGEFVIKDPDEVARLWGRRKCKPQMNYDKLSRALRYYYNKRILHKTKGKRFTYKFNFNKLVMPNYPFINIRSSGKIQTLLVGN
# Method in brief: as §1
# [18] = molecular target: ETV6 (Homo sapiens, UniProt P41212 1-452)
# Chain of ETV6 (P41212 whole entry): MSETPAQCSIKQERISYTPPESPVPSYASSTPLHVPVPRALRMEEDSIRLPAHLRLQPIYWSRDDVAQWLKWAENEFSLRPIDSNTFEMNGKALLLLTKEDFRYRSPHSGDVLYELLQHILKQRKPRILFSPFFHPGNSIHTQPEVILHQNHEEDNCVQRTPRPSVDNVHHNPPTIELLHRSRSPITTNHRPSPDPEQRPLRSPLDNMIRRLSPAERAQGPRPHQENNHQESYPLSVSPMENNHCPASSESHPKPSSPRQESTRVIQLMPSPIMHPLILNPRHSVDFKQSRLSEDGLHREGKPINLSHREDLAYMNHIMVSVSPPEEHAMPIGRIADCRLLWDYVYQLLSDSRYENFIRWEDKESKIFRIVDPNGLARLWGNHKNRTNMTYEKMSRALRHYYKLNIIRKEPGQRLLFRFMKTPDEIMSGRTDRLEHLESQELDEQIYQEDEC
# Method in brief: as §1
sequence,measurement,setting,value
CCCGTC,binding signal,[1],"1.1 fold enrichment (6-mer frequency, TF over GST control)"
same,binding signal,[2],"1.01 fold enrichment (6-mer frequency, TF over GST control)"
same,binding signal,[3],"1.1 fold enrichment (6-mer frequency, TF over GST control)"
same,binding signal,[4],"1.13 fold enrichment (6-mer frequency, TF over GST control)"
same,binding signal,[5],"1.09 fold enrichment (6-mer frequency, TF over GST control)"
same,binding signal,[6],"1.05 fold enrichment (6-mer frequency, TF over GST control)"
same,binding signal,[7],"1.09 fold enrichment (6-mer frequency, TF over GST control)"
same,binding signal,[8],"1.08 fold enrichment (6-mer frequency, TF over GST control)"
same,binding signal,[9],"1.07 fold enrichment (6-mer frequency, TF over GST control)"
same,binding signal,[10],"1.03 fold enrichment (6-mer frequency, TF over GST control)"
same,binding signal,[11],"1.1 fold enrichment (6-mer frequency, TF over GST control)"
same,binding signal,[12],"1.14 fold enrichment (6-mer frequency, TF over GST control)"
same,binding signal,[13],"1 fold enrichment (6-mer frequency, TF over GST control)"
same,binding signal,[14],"1.04 fold enrichment (6-mer frequency, TF over GST control)"
same,binding signal,[15],"1.12 fold enrichment (6-mer frequency, TF over GST control)"
same,binding signal,[16],"1.16 fold enrichment (6-mer frequency, TF over GST control)"
same,binding signal,[17],"1.03 fold enrichment (6-mer frequency, TF over GST control)"
same,binding signal,[18],"1.07 fold enrichment (6-mer frequency, TF over GST control)"
